A selection: hits, their analogues and other compounds. The true share with any hit is near 19%.
DT40 TDP1 no CPT: qHTS for Inhibitors of human tyrosyl-DNA phosphodiesterase 1 (TDP1): qHTS in cells in absence of CPT; DT40 Tdp1-/- hTDP1 cells, no CPT, ATP luminescence, 48 h; Potency, µM (series often up to 46.2 µM), for inactives: at the highest dose activity change, negative = growth inhibition, actives largely listed as inhibitors; 420,000 compounds, 15% hits; note: potency is the fitted concentration of half-maximal effect; nearly all actives have a fitted effect of over 55% in size
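No-CPT arm: Tdp1-/-;hTDP1 DT40 cells (400/well) plus compounds, incubated ≥48 hr at 37 °C. Readout CellTiter-Glo luminescence.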
HT1080 IDH1KD tx: HT-1080 IDH1 knockdown cell toxicity (counter line) | Potency, µM (highest dose often 46.1 µM), inactives show top-dose activity, negative = toxicity, usual class: cytotoxic | HT-1080 IDH1 knockdown viability, ATP luminescence, 48 h | 360,000 compounds, 2% hits;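 note: potency is the fitted concentration of half-maximal effect; 0% = DMSO wells and -100% = cell-free medium wells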
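Knockdown cells (IDH1KD HT-1080) received compounds 2 h after plating at 750 cells/well and were kept 48 h at 37 °C in 5% FBS RPMI. A CellTiter-Glo luminescence read gave % activity for curve fitting.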
IL1B secr inh: inflammasome signaling inhibition, IL-1 beta readout | THP-1 LPS/ATP IL-1B secretion, AlphaLISA, 16 h; hits give low values | activity change, % at 57.5 µM | 360,000 compounds, 4.7% hits | AID 743279; in the data active = activity change below about -50%; inconclusive = mostly about -30% to -49%
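THP-1 cells pretreated 1 hr with compounds (up to 57.5 uM final), then stimulated with LPS (250 ng/mL final) plus ATP (1.25 mM final); secreted IL-1B measured by AlphaLISA after 16 hr, decreased signal indicating inhibition.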
DT40 TDP1 CPT: growth inhibition of DT40 Tdp1-/-;hTDP1 cells with camptothecin (screen for TDP1 inhibitors); Potency, µM (titrated, usually from 46.2 µM), inactives show at the highest dose activity change, negative = growth inhibition, most hits filed as inhibitors; 420,000 compounds, 12% hits; chicken DT40 Tdp1-/-;hTDP1 cells + 20 nM CPT, ATP luminescence, 48 h; AID 686979; note: potency is the fitted concentration of half-maximal effect; nearly all actives have a fitted effect of over 55% in size
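Chicken DT40 Tdp1-/- cells stably complemented with human TDP1 were seeded at 400 cells/well in medium containing 20 nM camptothecin, exposed to pin-transferred compounds, and grown at 37 °C for at least 48 hr. Viability was read as ATP luminescence.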
HT1080NT lethal: kills 2HG-producing HT-1080-NT fibrosarcoma cells | AID 686970 | 360,000 compounds, 1.6% hits | HT-1080-NT fibrosarcoma viability, CellTiter-Glo ATP luminescence, 48 h | Potency, µM (titrated, usually from 46.1 µM), for the others: top-dose activity, negative = less viability, actives largely listed as cytotoxic;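 note: NT is the 2HG producing partner of a matched IDH1 knockdown line; potency is the fitted concentration of half-maximal effect; 0% = DMSO-treated cells and -100% = media-only wells without cells; nearly all actives have a fitted effect of over 55% in size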
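Read-out is CellTiter-Glo luminescence after 10 minutes at room temperature, following 48 hours' compound treatment of HT-1080-NT cells (750 cells/well, RPMI, 5% FBS, 37 degrees C).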
* hit, by the source's call; i = inactive; ? = inconclusive; nt = no result shown; ! = not confirmed by another sample; [ ] = remark or other dose. Unless noted, calls come from the whole dose curve; as a rule, active = well fitted curve in the direction sought with a large enough effect; inconclusive = small, poorly fitted or top-dose-only effect, or another doubt; inactive = no such curve, though single readings can be large; an effect the other way counts as inactive or inconclusive. Unless noted, % is set by controls: 0 for no effect and ±100 for the full control effect.

SMILES	DT40 TDP1 no CPT	HT1080 IDH1KD tx	IL1B secr inh	DT40 TDP1 CPT	HT1080NT lethal
CN(C)c1ccc(/C=N/NC(=O)COc2ccccc2)cc1	-17%	28%	-22	-17%	28%
COc1ccc2c(c1)CCc1c-2nc2ccccc2c1N1CCOCC1	2.1µM*	?	?	1.6µM*	?
COC(=O)[C@]1(Cc2ccccc2)N[C@H](CN(C)C(=O)Nc2ccc(C(F)(F)F)cc2)[C@@H]2C(=O)N(C)C(=O)[C@@H]21	?	-9%	14	12µM*	-3%
COc1ccccc1Nc1ncc(C(=O)Nc2ccc(OC)c(OC)c2)c2ccccc12	16µM*!	6%	-7	18µM*	-11%
O=C(COc1ccc(-c2ccccc2)cc1)NNC(=O)NC1CCCCC1	-26%	-17%	2	-2%	-6%
COc1cc(-c2cc(C(=O)OCC(=O)NC3CC3)c3ccccc3n2)cc(OC)c1OC	18µM*	-11%	0	?	-11%
CCOc1ccccc1C(=O)N/N=C/c1coc2ccc(Cl)cc2c1=O	?	-12%	69	?	1%
O=C(OC(C(=O)N1CCOCC1)c1ccccc1)c1c2c(nc3ccccc13)CCCC2 (stereo not given)	14µM*	nt	nt	?	nt
COc1ccc2nc(NC(=O)c3nc(S(=O)(=O)Cc4ccccc4)ncc3Cl)sc2c1	1.3µM*	nt	nt	1µM*	nt
CC(=O)Nc1ccc(S(=O)(=O)N2CCC(c3ccncc3)CC2)cc1	2.6µM*	nt	nt	5.2µM*	nt
COC(=O)[C@@]12C[C@@H](CC(=O)NCCCN3CCCC3=O)C(=O)N(Cc3ccccc3)C1=CCC(C)(C)C2	-27%	-2%	7	11%	14%
CSc1c(CC(=O)Nc2ccccc2)n(C)c2ccccc12	?	-26%	18	15µM*	-22%
NS(=O)(=O)c1ccc(CNC(=S)Nc2cc(S(=O)(=O)N3CCOCC3)ccc2Cl)cc1	7%	3%	-15	-6%	11%
CC1c2cc3c(cc2CCN1S(=O)(=O)c1ccccc1)OCCCO3 (stereo not given)	-20%	-3%	20	?	14%
O=C(Nc1cccc(Oc2ccccc2)c1)C1Cc2c(-c3ccccc3)ccnc2O1 (stereo not given)	?	0%	?	23µM*	-7%
CC(=O)N1CCC[C@@]2(CCN(Cc3ccc(C#N)cc3)C2)C1	-16%	nt	nt	2%	nt
COc1cccc(-c2csc(N3CCN(C(=S)NCC(C)C)CC3)n2)c1	?	-11%	-24	18µM*	-12%
Cc1cc(F)cc(-c2cc(C(=O)NCc3ccc(C(F)(F)F)cc3)[nH]n2)c1	-10%	-27%	41	?	-24%
CCNC(=O)C1CCCN(C(=O)c2ccc(OC)c(OC)c2)CC1 (stereo not given)	8%	2%	6	20%	15%
N#C/C(=C(/O)c1ccc(Cl)c([N+](=O)[O-])c1)c1nc2ccccc2[nH]1	?	-14%	?	15µM*	-13%
NC1CCN(c2c(F)cc3c(=O)c(C(=O)O)cn(C4CC4)c3c2Cl)C1 (stereo not given)	6.5µM*	13%	0	7.3µM*	8%
CC1(C)Oc2ccc(C(=O)N/N=C/c3ccc(O)cc3)cc2NC1=O	-5%	?	-6	3%	?
COc1cnc(-c2ccccn2)nc1Sc1ccccc1Cl	1µM*	-29%	44	1.5µM*	?
Cn1c(CN2CCCCC2)nc2cc(NC(=O)c3ccccc3Cl)ccc21	23µM*	?	14	16µM*	-18%
CCc1ccccc1OCCSc1nnc(-c2cc(OC)c(OC)c(OC)c2)o1	18µM*	nt	nt	18µM*	nt
SMILES	DT40 TDP1 no CPT	HT1080 IDH1KD tx	IL1B secr inh	DT40 TDP1 CPT	HT1080NT lethal
CC(C)(C)OC(=O)N1CCC(c2c(C(=O)NCc3cccc(Cl)c3)cnn2-c2ccc(F)cc2)CC1	13µM*	nt	nt	?	nt
CC(C)C(=O)Nc1ccc(Nc2ccccc2)cc1	10µM*	-2%	-10	12µM*	3%
CCN(CC)c1ccc(S(=O)(=O)N2CCOCC2)cc1NC(=O)CSc1ccccc1	?	-13%	-13	16µM*	-2%
COC(=O)c1[nH]c2cc(OC)ccc2c1NC(=O)CCN1CCSCC1	9%	2%	14	2%	6%
Cc1ccc2c(CN3CCCCC3)cc(=O)oc2c1C	4%	0%	1	4%	4%
Cc1nn(CCCC(=O)NCc2ccc(F)cc2)c(=O)c2c1sc1ccccc12	-18%	nt	nt	-25%	nt
CCOc1cc(CNc2ccc3c(c2)OCCO3)cc(Br)c1OC	1.2µM*	1.5µM*	22	0.52µM*	2.3µM*
Cc1ccc(CNC(=O)Cn2nnc3ccccc3c2=O)cc1	-4%	14%	13	0%	5%
O=C(Cn1nc(-c2ccccc2)nc1-c1ccccc1)OC1CCCCC1	18µM*	-2%	0	?	5%
CCOC(=O)[C@]12CCCC=C1N(CCc1ccc(OC)c(OC)c1)C(=O)[C@H](CC(=O)NCc1ccc(C)o1)C2	16µM*	5%	4	13µM*	15%
CC(=O)Oc1ccc(-c2csc(Nc3ccccn3)n2)cc1	7.3µM*	?	-24	16µM*	-20%
CC(C)C1C(c2ccccc2)NC(c2ccccc2)CC1(O)c1ccc(F)cc1 (stereo not given)	15µM*	?	0	?	?
O=C(c1cc(S(=O)(=O)N2CCOCC2)ccc1F)N1CCCc2ccccc21	?	-9%	24	?	0%
Brc1ccc(/C=N/Nc2ncnc3c2cnn3Cc2ccccc2)cc1	15µM*	16%	-11	18µM*	18%
Cc1ccc(S(=O)(=O)c2c(N)n(-c3ccccc3)c3nc4ccccc4nc23)cc1	?	0%	?	?	3%
CCS(=O)(=O)c1nc(S(=O)(=O)c2ccc(Cl)cc2)c(N2CCN(CCO)CC2)s1	?	-3%	-17	-12%	3%
CCS(=O)(=O)Nc1cccc(-c2nc3cccnc3s2)c1	?	8%	18	-10%	9%
COc1nc(NCc2ccco2)nc(N2CCC(C)CC2)n1	?	-6%	9	?	-8%
CCc1nc(N)c(C#N)c(-c2ccncc2)c1C	6%	1%	-1	-23%	9%
O=C(Nc1ccccn1)c1ccc(Cl)s1	15%	11%	0	5%	0%
CCOc1ccc(NC(=O)CN(C)C(=O)c2ccccc2SCC(=O)N2CCCC2)cc1OCC	-7%	12%	-9	-3%	6%

From PubChem
